# Bioassay records from PubChem.
# CASP6 VEID inh = inhibitors of human caspase-6; 0.53% of 350,000 active; P55212; purified caspase-6, Z-VEID-R110 cleavage fluorescence; inhibition, % at 12.5 µM; AID 686996;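 active means mean inhibition across replicates at least about 35%, with every replicate also reaching that limit, limit read from the data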
# SIRT5 inh = inhibitors of human sirtuin-5 desuccinylase; Purified SirT5, succinyl-peptide AMC, trypsin-coupled fluorescence; AID 652115; inhibition, % at 15 µM; Q9NXA8; 1.1% of 330,000 active; in the data active means inhibition above about 15%
# NSD2 inh = blocks human histone methyltransferase NSD2 | NSD2 peptide methylation, AlphaScreen, 120 min | inhibition, % at 12.5 µM | O96028 | 0.54% of 310,000 active; in the data active means inhibition above about 50%
# SUMO HTRF inh = inhibitors of human SUMOylation (UBC9). AID 2006. inhibition, % at 35 µM. HTRF SUMOylation assay, SAE1/SAE2 + UBC9, in vitro. 0.36% of 290,000 active; in the data active means inhibition above about 50%, passing the limit was not always enough
# A number is an active result; 0 = inactive; - = no result shown. An excerpt weighted towards active compounds, which were near 1.6% of everything screened.
SMILES,CASP6 VEID inh,SIRT5 inh,NSD2 inh,SUMO HTRF inh
CO[C@@H]1CN(C)C(=O)c2cc(NC(C)=O)ccc2OC[C@H](C)N(Cc2ccccc2F)C[C@H]1C,0,0,-,-
CCOC(=O)c1ccsc1NC(=O)CCS(=O)(=O)c1ccccc1,0,0,0,0
C[C@@H]1CN([C@@H](C)CO)C(=O)Cc2cc(NC(=O)Cc3ccccc3)ccc2O[C@@H]1CN(C)Cc1ccc(C(F)(F)F)cc1,0,0,-,-
CC(C)(C)[S@@](=O)N1Cc2cc(C(=O)N3CCOCC3)nc(-c3cccc(Br)c3)c2[C@H]1CCO,0,0,-,-
Cc1ccnc(NC(=O)CCC(=O)N(Cc2ccco2)C(C(=O)NC(C)C)c2ccc(F)cc2)c1 (stereo unspecified),0,100,0,0
N=C1/C(=C/c2cccn2Cc2ccc(Cl)cc2)C(=O)N=C2SC=CN12,-,-,0,50
Cc1ccc(C2=NOC(=O)/C2=C\c2ccc(C)o2)cc1,40.7,0,0,0
C[C@@H]1CN([C@H](C)CO)C(=O)c2cc(NC(=O)CCC(F)(F)F)ccc2O[C@@H]1CN(C)S(=O)(=O)c1ccc(F)cc1,0,0,-,-
O=C1C(=Cc2cn(-c3ccccc3)nc2-c2ccc(OCc3ccc(Cl)cc3)cc2)SC(=S)N1CCS(=O)(=O)O,46,37,-,-
CC=Cc1ccc2n(c1=O)C[C@@H]1[C@@H](CO)[C@H](C(=O)NCc3ccccn3)N(CC3CC3)[C@H]21 (mixture of isomers),0,0,-,-
CC(=O)c1cccc(NC(=O)CCS(=O)(=O)c2ccc(Br)s2)c1,0,19,0,0
CCN=C1S/C(=C/c2ccc(-c3ccc(Cl)cc3C(=O)O)o2)C(=O)N1CC,35.9,0,0,0
c1nc(N2CCCCC2)c2[nH]cnc2n1,0,-,-,0
C[C@H](CO)N1C[C@H](C)[C@H](CN(C)S(=O)(=O)c2ccc(F)cc2)Oc2cc(C3=CCCCC3)ccc2S1(=O)=O,0,32.0,-,-
CCOc1ccc(NC(=O)CN(C)C(=O)c2cc(C)nc3ccccc23)cc1OCC,37,0,0,-
O=C(O)C(c1ccccc1)N1C(=O)/C(=C\c2ccc(-c3ccccc3Cl)o2)SC1=S (stereo unspecified),86,33,0,0
O=C(Cc1ccc(F)cc1)OCC(=O)N1CCN(S(=O)(=O)c2ccc(Cl)cc2)CC1,0,19,0,-
C[C@@H]1CN([C@@H](C)CO)C(=O)Cc2cc(NC(=O)Nc3ccc(F)cc3)ccc2O[C@@H]1CN(C)S(C)(=O)=O,0,0,-,-
Cc1cc(N2C(=O)C(O)=C(C(=O)c3cc4ccccc4o3)C2c2ccc(Cl)cc2)no1 (stereo unspecified),0,0,0,0
Cn1c(=O)c2[nH]c(NN=Cc3ccc(F)cc3)nc2n(C)c1=O,0,-,0,-
CC(=O)N(C1=C(Cl)C(=O)c2ccccc2C1=O)C1CCCCC1,0,0,-,71
CN1CCN(C(=O)c2ccc3nc(-c4ccc(F)cc4)c(-c4ccc(F)cc4)nc3c2)CC1,-,-,0,-
COc1ccc(CN2CCN(CCCc3ccccc3)C(CCO)C2)c(OC)c1 (stereo unspecified),0,18,0,0
O=C(C[C@H]1CC[C@@H](NS(=O)(=O)c2ccccc2)[C@@H](CO)O1)N1CCc2ccccc2C1,0,0,-,-
COc1cc(OC)cc(C(=O)NCC(=O)OCC(=O)/C=C2/N(C)c3ccccc3C2(C)C)c1,0,27,-,0
SMILES,CASP6 VEID inh,SIRT5 inh,NSD2 inh,SUMO HTRF inh
CCCCCc1c(-c2ccccc2F)ncn1CCc1ccccc1OC,0,-,-,-
CCNC(=O)[C@H]1[C@H](CO)[C@H]2Cn3c(cccc3=O)[C@H]2N1Cc1cccc(F)c1,0,0,-,-
COc1ccc(CCNC(=O)C2CC(=O)N(c3ccc(C)cc3)C2)cc1OC (stereo unspecified),0,0,0,0
C[C@H]1CN([C@@H](C)CO)S(=O)(=O)c2ccc(-c3cccnc3)cc2O[C@@H]1CN(C)C(=O)NC1CCCC1,0,0,-,-
COc1ccccc1C(=O)Nc1sc2c(c1C(=O)NCc1ccco1)CCCC2,-,-,0,60.9
Cc1ccc(C(=O)O)cc1NC(=S)NC(=O)c1ccc(COc2ccccc2)cc1,38,0,0,0
COc1ccc(S(=O)(=O)Nc2cccc3c2O[C@H](CN(C)C)[C@H](C)CN([C@@H](C)CO)C3=O)cc1,0,0,-,-
C[C@@H]1CN([C@@H](C)CO)C(=O)c2cc(NC(=O)Nc3ccc4c(c3)OCO4)ccc2O[C@H]1CN(C)C,0,0,-,-
CC(C)(C)C(=O)CNCC(=O)C(C)(C)C,0,25,0,0
C[C@H](CO)N1C[C@H](C)[C@H](CN(C)S(=O)(=O)c2ccccc2)Oc2ncc(-c3ccc(F)cc3)cc2C1=O,0,0,-,-
O=C(Cc1ccccc1)N1CC(=O)N2[C@H](C1)[C@H](c1ccc(C#CCc3ccccc3)cc1)[C@@H]2CO,0,0,-,-
C[C@@H]1CN([C@H](C)CO)S(=O)(=O)c2ccc(C3=CCCC3)cc2O[C@@H]1CN(C)S(=O)(=O)c1ccc(F)cc1,0,0,-,-
O=C(C[C@H]1C[C@H]2c3cc(NC(=O)NC4CCCC4)ccc3O[C@H]2[C@H](CO)O1)NCc1ccc(Cl)cc1,0,0,-,-
C[C@H]1CN([C@@H](C)CO)C(=O)c2cc(NC(=O)Nc3ccc(C(F)(F)F)cc3)ccc2O[C@H]1CN(C)S(=O)(=O)c1ccc(Cl)cc1,0,23,-,-
COc1ccc(C(=O)N(C)Cc2ccccc2)cc1Br,0,18,0,0
CCCN1C[C@H](C)[C@H](OC)CN(C)C(=O)c2cc(NC(=O)c3ccno3)ccc2OC[C@@H]1C,0,0,-,-
C[C@H]1CN([C@@H](C)CO)S(=O)(=O)c2ccc(C#Cc3cccnc3)cc2O[C@H]1CN(C)C(=O)Nc1ccc2c(c1)OCO2,0,0,-,-
O=C(O)C(c1ccccc1)N1C(=O)/C(=C\c2ccc(-c3ccc(Br)cc3)o2)SC1=S (stereo unspecified),71,54,0,0
O=C(NCC[C@@H]1CC[C@H](NC(=O)C2CC2)[C@H](CO)O1)c1cc(Cl)cc(Cl)c1,0,38,-,-
CCC(=O)NC[C@@H]1[C@@H](c2ccc(C3=CCCC3)cc2)[C@@H](CO)N1CC1CCCC1,0,0,-,-
Cc1cc(C)cc(Nc2cc(C)nc3nc(C)nn23)c1,0,16,-,0
CO[C@@H]1CN(C)C(=O)c2ccc(NC(C)=O)cc2OC[C@H](C)N(Cc2nccs2)C[C@H]1C,0,0,-,-
CCc1cc(=O)oc2c3c(cc(OCC(=O)NCc4ccccn4)c12)OC(C)(C)CC3,0,0,-,0
Cc1ccc(S(=O)(=O)N2[C@@H](c3ccc(C(C)(C)C)cc3)C(C(=O)O)=CC[C@H]2c2cccs2)cc1,0,0,-,-
CCN=C1S/C(=C\c2ccc(-c3cccc(C(=O)O)c3)o2)C(=O)N1CC,-,-,0,0
CCOC(=O)c1c(C)[nH]c(C)c1S(=O)(=O)NCC1CCN(Cc2cccc(Cl)c2)CC1,0,16,0,0
O=C1/C(=C/c2ccco2)SC(=S)N1C1CCS(=O)(=O)C1 (stereo unspecified),0,0,0,61
